The target of experiment [1] is Guanine nucleotide-binding protein G(i) subunit alpha-1 (Homo sapiens) (UniProt P63096). Description: qHTS Assay for Inhibitors of RGS12 GoLoco Motif Activity (Green Fluorophore) (AID 879).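 Note: negative values mean loss of peptide binding seen as reduced polarization.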 The gist of the method: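 A drop in FITC polarization marked displacement of the FITC-tagged RGS12 GoLoco peptide (10 nM) from Gαi1 (50 nM). Compounds were incubated 10 min at room temperature in Tris pH 7.5 buffer containing 150 mM NaCl, 0.1 mM GDP and 0.05% NP40; unlabeled peptide titration served as control.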

Experiment [2] has as its target Cytochrome P450 3A4 (Homo sapiens) (UniProt P08684). Description: qHTS Assay for Activators of Cytochrome P450 3A4 (AID 885). Note: nearly all actives have a fitted effect of over 65% in size. Note: potency is the fitted concentration of half-maximal effect. The gist of the method: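 Human CYP3A4 dealkylates Luciferin-PPXE to luciferin, which luciferase detection converts to light. Substrate was at its KM (25uM), buffer 200mM KPO4, reaction 60 min at RT.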
A general note: qHTS replaces the single test concentration by a dilution series.

Experiment [3] addresses Cytochrome P450 2D6 (Homo sapiens) (UniProt P10635). Description: qHTS Assay for Inhibitors and Substrates of Cytochrome P450 2D6 (AID 891). Note: nearly all actives have a fitted effect of over 60% in size. Note: potency is the fitted concentration of half-maximal effect. The method, boiled down:
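Luminescent read-out of luciferin formed by 5 nM human CYP2D6 demethylating 30 uM Luciferin-ME EGE (Km level) over 60 min at room temperature after NADPH regeneration addition. Data normalized to full inhibition by 1.43 uM quinidine.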

The target in experiment [4] is Cytochrome P450 2C19 (Homo sapiens) (UniProt P33261). Briefly: qHTS Assay for Inhibitors and Substrates of Cytochrome P450 2C19 (AID 899). Note: nearly all actives have a fitted effect of over 60% in size. The method, boiled down: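 Signal comes from luciferase acting on luciferin released by CYP2C19-mediated hydroxylation of Luciferin-H EGE, 10uM (KM). Assay mix: 5nM enzyme, 50mM KPO4; 60 min at 37C with NADPH regeneration. Data normalized against 57uM ketoconazole.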

The nature of experiment [5]: Confirmation and Secondary Assay for Modulators of Hemoglobin Beta Chain Splicing at IVS2 654 locus (AID 910).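 Note: HeLa cells stably carrying EGFP split by mutant beta-globin IVS2-654 intron.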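 Note: potency is the fitted concentration of half-maximal effect; potency of activators that raise GFP signal by restoring correct splicing.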 The gist of the method: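 HeLa cells stably expressing EGFP interrupted by β-globin IVS2-654 intron, seeded overnight in Opti-MEM/2% FCS, then treated 2 days at 37 °C. Restored splicing read as total peak GFP intensity per well by laser scanning cytometry (488 nm excitation, 500–520 nm emission); 500 nM antisense PNA as control.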

Experiment [6] is described as follows: qHTS Assay for Identification of Small Molecule Antagonists for NFkB Signaling Pathway (AID 895; active = well fitted inhibition curve with a large enough effect in the signal ratio, with a control signal flat, not every such curve was filed as active; the % refers to the signal ratio). The gist of the method:
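ME-180 NFkB-bla cells (beta-lactamase under NFkB response element), plated overnight, treated with compound then 10 pM TNF alpha (about EC50) for 5 hrs at 37 C. LiveBLAzer FRET read at 460/530 nm emission, 405 nm excitation.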

The target in experiment [7] is Cytochrome P450 3A4 (Homo sapiens) (UniProt P08684). Description: qHTS Assay for Inhibitors and Substrates of Cytochrome P450 3A4 (AID 884). Note: series mostly up to about 57 µM; nearly all actives have a fitted effect of over 50% in size. The method, boiled down:
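Luminescent readout of luciferin produced by CYP3A4 (20 nM) dealkylation of Luciferin-PPXE, 25 uM (its KM). NADPH-driven reaction ran 60 min at RT after 10 min compound preincubation; data scaled to 57 uM ketoconazole as 100% inhibition.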

Experiment [8] concerns the target Cytochrome P450 2C9 (Homo sapiens) (UniProt P11712). Briefly: qHTS Assay for Inhibitors and Substrates of Cytochrome P450 2C9 (AID 883). Note: nearly all actives have a fitted effect of over 60% in size. The method, boiled down:
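Signal: luciferase luminescence reporting luciferin produced by CYP2C9. Conditions: 10nM enzyme, Luciferin-H 100uM at KM, 25mM KPO4, 37C, 60 min NADPH-driven reaction. Reference: 57uM sulphaphenazole as 100% inhibition.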

Where “and” joins values, the source holds several entries; their conditions need not be identical. Equal entries are not always repeated. Inconclusive results are not listed. Entries that show only a call come without a potency. Some compounds were tested as several samples or in several runs, with calls that do not always agree. Calls of active or inactive are those of the source. Unless noted, calls come from the whole dose curve; as a rule, active = well fitted curve in the direction sought with a large enough effect; inconclusive = small, poorly fitted or top-dose-only effect, or another doubt; inactive = no such curve, though single readings can be large; an effect the other way counts as inactive or inconclusive.

Cytochrome P450 2C9 (Homo sapiens), sequence (P11712 whole entry, looked up): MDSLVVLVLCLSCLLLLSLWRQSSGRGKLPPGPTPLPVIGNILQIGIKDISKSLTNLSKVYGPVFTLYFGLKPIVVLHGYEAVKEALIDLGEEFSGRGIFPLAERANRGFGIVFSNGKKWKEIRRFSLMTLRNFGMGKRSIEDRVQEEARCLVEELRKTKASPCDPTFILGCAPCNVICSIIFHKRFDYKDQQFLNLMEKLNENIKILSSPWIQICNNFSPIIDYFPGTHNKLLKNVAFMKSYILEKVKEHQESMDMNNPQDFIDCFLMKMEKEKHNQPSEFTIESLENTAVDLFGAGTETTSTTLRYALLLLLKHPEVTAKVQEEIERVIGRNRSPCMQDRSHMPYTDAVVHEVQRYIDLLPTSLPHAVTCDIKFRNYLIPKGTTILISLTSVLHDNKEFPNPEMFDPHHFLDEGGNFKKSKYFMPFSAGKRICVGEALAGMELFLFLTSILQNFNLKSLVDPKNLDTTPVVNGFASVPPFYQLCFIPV
Cytochrome P450 2C19 (Homo sapiens), sequence (P33261 whole entry, looked up): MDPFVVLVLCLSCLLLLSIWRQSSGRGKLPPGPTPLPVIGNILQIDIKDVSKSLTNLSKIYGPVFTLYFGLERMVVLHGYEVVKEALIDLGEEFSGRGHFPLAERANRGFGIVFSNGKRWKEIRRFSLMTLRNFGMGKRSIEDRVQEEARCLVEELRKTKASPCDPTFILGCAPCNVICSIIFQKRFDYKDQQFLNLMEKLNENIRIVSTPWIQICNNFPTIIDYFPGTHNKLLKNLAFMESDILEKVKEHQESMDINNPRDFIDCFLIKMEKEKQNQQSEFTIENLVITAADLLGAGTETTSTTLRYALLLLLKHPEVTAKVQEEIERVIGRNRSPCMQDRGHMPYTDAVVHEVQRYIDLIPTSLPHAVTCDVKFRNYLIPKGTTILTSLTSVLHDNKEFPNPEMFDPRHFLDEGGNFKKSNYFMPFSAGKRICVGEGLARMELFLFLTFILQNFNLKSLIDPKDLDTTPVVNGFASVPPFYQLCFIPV
Cytochrome P450 3A4 (Homo sapiens), sequence (P08684 whole entry, looked up): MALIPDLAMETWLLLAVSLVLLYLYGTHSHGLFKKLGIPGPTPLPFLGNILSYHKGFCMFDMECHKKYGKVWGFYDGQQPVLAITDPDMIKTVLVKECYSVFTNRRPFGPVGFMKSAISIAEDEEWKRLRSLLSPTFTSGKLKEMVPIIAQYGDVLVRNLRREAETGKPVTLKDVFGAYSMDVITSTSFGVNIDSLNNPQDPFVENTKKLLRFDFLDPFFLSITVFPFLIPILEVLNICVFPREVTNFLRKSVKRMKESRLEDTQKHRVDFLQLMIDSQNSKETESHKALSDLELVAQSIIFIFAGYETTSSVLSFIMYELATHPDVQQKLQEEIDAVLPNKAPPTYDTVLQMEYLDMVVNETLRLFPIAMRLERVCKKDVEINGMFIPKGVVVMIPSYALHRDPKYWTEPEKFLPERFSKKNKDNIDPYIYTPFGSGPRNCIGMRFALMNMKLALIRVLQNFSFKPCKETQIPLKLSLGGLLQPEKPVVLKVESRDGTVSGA
Guanine nucleotide-binding protein G(i) subunit alpha-1 (Homo sapiens), sequence (P63096 whole entry, looked up): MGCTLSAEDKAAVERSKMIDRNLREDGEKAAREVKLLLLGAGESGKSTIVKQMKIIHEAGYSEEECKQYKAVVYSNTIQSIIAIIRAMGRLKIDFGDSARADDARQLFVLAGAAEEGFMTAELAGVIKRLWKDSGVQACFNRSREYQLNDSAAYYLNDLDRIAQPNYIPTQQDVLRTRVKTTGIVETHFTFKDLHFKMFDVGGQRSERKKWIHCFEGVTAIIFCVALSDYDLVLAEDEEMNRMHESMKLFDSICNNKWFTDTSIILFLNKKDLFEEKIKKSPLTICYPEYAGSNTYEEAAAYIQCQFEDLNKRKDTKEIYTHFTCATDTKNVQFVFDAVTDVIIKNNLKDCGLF
Cytochrome P450 2D6 (Homo sapiens), sequence (P10635 whole entry, looked up): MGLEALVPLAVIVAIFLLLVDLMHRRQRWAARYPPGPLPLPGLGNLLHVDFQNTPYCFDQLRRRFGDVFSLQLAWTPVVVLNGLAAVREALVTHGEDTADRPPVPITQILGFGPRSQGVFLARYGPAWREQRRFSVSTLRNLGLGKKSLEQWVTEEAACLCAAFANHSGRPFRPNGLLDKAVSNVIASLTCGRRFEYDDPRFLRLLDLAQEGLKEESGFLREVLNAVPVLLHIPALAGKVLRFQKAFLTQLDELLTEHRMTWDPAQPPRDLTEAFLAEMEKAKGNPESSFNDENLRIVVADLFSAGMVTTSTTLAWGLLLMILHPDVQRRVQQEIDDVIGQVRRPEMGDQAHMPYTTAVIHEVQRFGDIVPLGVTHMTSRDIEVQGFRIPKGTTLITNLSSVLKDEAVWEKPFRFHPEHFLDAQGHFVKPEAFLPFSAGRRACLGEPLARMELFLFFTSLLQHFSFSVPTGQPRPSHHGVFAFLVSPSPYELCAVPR

With `Cc1cc(C(C)(C)C)c(O)c(C)c1CC1=NCCN1`, the Potency result in experiment [1], in experiment [2], in experiment [4] and in experiment [5] was “inactive” throughout. In experiment [3], the Potency was 3.98 µM (active) and 39.8 nM (active).
With `C[C@](N)(Cc1ccc(O)c(O)c1)C(=O)O`, the Potency entry in experiment [1], in experiment [2] and in experiment [6] was “inactive” each time.
For `NCCCCCC(=O)O`, the Potency result in experiment [1] and in experiment [5] was “inactive” in each case. The outcome in experiment [7] was inactive.
For the compound `Fc1ccc([C@@H]2CCNC[C@H]2COc2ccc3c(c2)OCO3)cc1`, the Potency entry in experiment [1] and in experiment [2] was “inactive” in each case.
Regarding `CN(Cc1cnc2nc(N)nc(N)c2n1)c1ccc(C(=O)N[C@@H](CCC(=O)O)C(=O)O)cc1`, in experiment [1], the Potency entry was “inactive”. Also, the compound was called inactive in experiment [7].
For the compound `NC(=O)OCC(COC(N)=O)c1ccccc1`, the Potency entry in experiment [1], in experiment [8], in experiment [6] and in experiment [4] was “inactive” throughout. Further, the Potency result in experiment [3] is “inactive and 794 nM (active)”.
For the compound `CC(C)Cc1ccc(C(C)C(=O)O)cc1` (stereo not given), the Potency entry in experiment [1] and in experiment [5] was “inactive” each time. Moreover, the compound was called inactive in experiment [7].
With `CN1CCN(CCCN2c3ccccc3Sc3ccc(Cl)cc32)CC1`, the Potency entry in experiment [1] and in experiment [5] was “inactive” each time. In experiment [3], the Potency was 398 nM (active) and 794 nM (active).
Consider `COc1ccc(C2CNC(=O)C2)cc1OC1CCCC1` (stereo not given), for which the Potency entry in experiment [1], in experiment [2] and in experiment [6] was “inactive” in each case.
With `Cn1cnc2c1c(=O)[nH]c(=O)n2C`, the Potency entry in experiment [1], in experiment [6] and in experiment [5] was “inactive” each time.
As for `Cc1cc(C(C)(C)C)cc(C)c1CC1=NCCN1`, the Potency result in experiment [1], in experiment [2] and in experiment [5] was “inactive” throughout. Besides, in experiment [3], the Potency was 3.98 µM (active).
`NC12CC3CC(CC(C3)C1)C2`: the Potency result in experiment [1] and in experiment [5] was “inactive” each time.
For the compound `CCCCc1oc2ccccc2c1C(=O)c1cc(I)c(OCCN(CC)CC)c(I)c1`, the Potency entry in experiment [1] and in experiment [5] was “inactive” throughout.
Regarding `CN1CCN(C2=Nc3cc(Cl)ccc3Nc3ccccc32)CC1`, the Potency entry in experiment [1] and in experiment [5] was “inactive” in each case.
For the compound `CC(=O)OCC(CCn1cnc2cnc(N)nc21)COC(C)=O`, the outcome in experiment [7] was inactive. In experiment [5], the Potency entry is “inactive”.
For the compound `CC1COc2c(N3CCN(C)CC3)c(F)cc3c(=O)c(C(=O)O)cn1c23` (stereo not given), in experiment [5], the Potency entry was “inactive”.
Turning to `OCCN1CCN(CCCN2c3ccccc3Sc3ccc(C(F)(F)F)cc32)CC1`, the Potency entry in experiment [1] and in experiment [5] was “inactive” throughout.
Take `COc1cc2nc(N3CCN(C(=O)c4ccco4)CC3)nc(N)c2cc1OC`: the Potency result in experiment [8] and in experiment [3] was “inactive” throughout. Further, the call in experiment [7] was inactive. Also, the Potency in experiment [2] was 12.6 µM (active).
Turning to `O=C(CCCN1CCC(O)(c2ccc(Cl)cc2)CC1)c1ccc(F)cc1`, the Potency result in experiment [1] and in experiment [5] was “inactive” in each case.
As to `CN1CCN2c3ccccc3Cc3ccccc3C2C1` (stereo not given), the Potency result in experiment [2] and in experiment [5] was “inactive” throughout.
Regarding `CC(C(=O)O)c1cccc(C(=O)c2ccccc2)c1` (stereo not given), in experiment [5], the Potency entry is “inactive”.
`NC(CO)C(=O)NNCc1ccc(O)c(O)c1O` (stereo not given): the Potency entry in experiment [5] is “inactive”.
With `CCc1cccc2c3c([nH]c12)C(CC)(CC(=O)O)OCC3` (stereo not given), the Potency result in experiment [1] and in experiment [5] was “inactive” throughout.
`NC(=O)NO`: the Potency entry in experiment [1] and in experiment [5] was “inactive” each time.
Consider `CC12CC3CC(C)(C1)CC(N)(C3)C2`, for which the call in experiment [7] was inactive. The Potency result in experiment [5] is “inactive”.
For `CCC1(C)CC(=O)NC1=O` (stereo not given), the outcome in experiment [7] was inactive. In experiment [5], the Potency entry is “inactive”.
As for `CCOC(=O)c1ncn2c1CN(C)C(=O)c1cc(F)ccc1-2`, the Potency result in experiment [8], in experiment [3] and in experiment [4] was “inactive” throughout. The result in experiment [7] was inactive.
As to `COc1ccccc1OCC(O)CN1CCN(CC(=O)Nc2c(C)cccc2C)CC1` (stereo not given), the Potency entry in experiment [5] was “inactive”.
As to `CN(C)C(=N)N=C(N)N`, the Potency result in experiment [5] is “inactive”.
On to `COc1cc2nc(N(C)CCCNC(=O)C3CCCO3)nc(N)c2cc1OC` (stereo not given), for which, in experiment [7], the outcome was inactive. Moreover, the Potency result in experiment [5] is “inactive”.
As for `CCCNCC(O)COc1ccccc1C(=O)CCc1ccccc1` (stereo not given), the Potency entry in experiment [5] was “inactive”.
As to `CCN1CCCC1CNC(=O)c1cc(S(=O)(=O)CC)c(N)cc1OC` (stereo not given), in experiment [7], the call was inactive.
On to `Cc1ccc(C(=O)Nc2ccc(S(=O)(=O)O)c3cc(S(=O)(=O)O)cc(S(=O)(=O)O)c23)cc1NC(=O)c1cccc(NC(=O)Nc2cccc(C(=O)Nc3cc(C(=O)Nc4ccc(S(=O)(=O)O)c5cc(S(=O)(=O)O)cc(S(=O)(=O)O)c45)ccc3C)c2)c1`, for which the Potency result in experiment [1] and in experiment [5] was “inactive” in each case.
Take `O=C(c1ccc(F)cc1)C1CCN(CCn2c(=O)[nH]c3ccccc3c2=O)CC1`: the Potency result in experiment [1] and in experiment [5] was “inactive” in each case.
For `CNCCCC12CCC(c3ccccc31)c1ccccc12`, the Potency result in experiment [1] and in experiment [5] was “inactive” each time.
In the case of `NCCc1cnc[nH]1`, the Potency result in experiment [1] and in experiment [5] was “inactive” in each case.
As for `CN(C)C(=O)C(CCN1CCC(O)(c2ccc(Cl)cc2)CC1)(c1ccccc1)c1ccccc1`, the Potency entry in experiment [1] and in experiment [5] was “inactive” throughout.
As to `COc1ccccc1OCCNCC(O)COc1cccc2[nH]c3ccccc3c12` (stereo not given), the Potency entry in experiment [5] is “inactive”.
For the compound `CC[C@@]1(O)C(=O)OCc2c1cc1n(c2=O)Cc2cc3c(CN(C)C)c(O)ccc3nc2-1`, the outcome in experiment [7] was inactive. Further, in experiment [5], the Potency is 12.6 µM (active).
With `CN(C)CCOC(c1ccccc1)c1ccccc1`, the Potency result in experiment [1] and in experiment [5] was “inactive” each time.

Source of the values: PubChem BioAssay (NCATS).
